Where a name gives a salt, the structure may show the parent alone.
Assays:
U-2932 [1] = assay: growth inhibition by drug alone (1 - RLU/untreated control) (fraction); higher = stronger inhibition; conditions: 177Lu-lilotomab satetraxetan 0 ug/ml
Method in brief: (§1)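 Compound doses on the pre-printed Selleck Cambridge Cancer Compound library plates were 10/100 nM for RIVA cells and 10/1,000 nM for U-2932 cells, seeded at 3,000 cells/well. Before seeding, cells were washed after 18 h with or without a radiolabelled anti-CD37 antibody conjugate (~600 MBq/mg; 0.5 µg/ml RIVA, 1 µg/ml U-2932). Growth inhibition was derived from RealTime-Glo luminescence relative to untreated no-drug control wells. Readings were taken daily starting on day 3, each after 1 h at 37°C, and each well's RLU was divided by the mean of 48 such wells per plate and subtracted from 1.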

RIVA [2] = assay: as above; conditions: 177Lu-lilotomab satetraxetan 0 ug/ml
Method in brief: as §1

U-2932 [3] = assay: growth inhibition by drug plus 177Lu-lilotomab satetraxetan (1 - RLU/untreated control) (fraction); higher = stronger inhibition; conditions: 177Lu-lilotomab satetraxetan 1 ug/ml
Method in brief: as §1

RIVA [4] = assay: as above; conditions: 177Lu-lilotomab satetraxetan 0.5 ug/ml
Method in brief: as §1

SMILES | growth inhibition by drug alone (U-2932 [1]; 10 nM, time (day): 3) | growth inhibition by drug alone (U-2932 [1]; 10 nM, time (day): 4) | growth inhibition by drug alone (U-2932 [1]; 10 nM, time (day): 5) | growth inhibition by drug alone (U-2932 [1]; 10 nM, time (day): 6) | growth inhibition by drug alone (U-2932 [1]; 1000 nM, time (day): 3) | growth inhibition by drug alone (U-2932 [1]; 1000 nM, time (day): 4) | growth inhibition by drug alone (U-2932 [1]; 1000 nM, time (day): 5) | growth inhibition by drug alone (U-2932 [1]; 1000 nM, time (day): 6) | growth inhibition by drug alone (RIVA [2]; 10 nM, time (day): 3) | growth inhibition by drug alone (RIVA [2]; 10 nM, time (day): 4) | growth inhibition by drug alone (RIVA [2]; 10 nM, time (day): 5) | growth inhibition by drug alone (RIVA [2]; 10 nM, time (day): 6) | growth inhibition by drug alone (RIVA [2]; 100 nM, time (day): 3) | growth inhibition by drug alone (RIVA [2]; 100 nM, time (day): 4) | growth inhibition by drug alone (RIVA [2]; 100 nM, time (day): 5) | growth inhibition by drug alone (RIVA [2]; 100 nM, time (day): 6) | growth inhibition by drug plus 177Lu-lilotomab satetraxetan (U-2932 [3]; 10 nM, time (day): 3) | growth inhibition by drug plus 177Lu-lilotomab satetraxetan (U-2932 [3]; 10 nM, time (day): 4) | growth inhibition by drug plus 177Lu-lilotomab satetraxetan (U-2932 [3]; 10 nM, time (day): 5) | growth inhibition by drug plus 177Lu-lilotomab satetraxetan (U-2932 [3]; 10 nM, time (day): 6) | growth inhibition by drug plus 177Lu-lilotomab satetraxetan (U-2932 [3]; 1000 nM, time (day): 3) | growth inhibition by drug plus 177Lu-lilotomab satetraxetan (U-2932 [3]; 1000 nM, time (day): 4) | growth inhibition by drug plus 177Lu-lilotomab satetraxetan (U-2932 [3]; 1000 nM, time (day): 5) | growth inhibition by drug plus 177Lu-lilotomab satetraxetan (U-2932 [3]; 1000 nM, time (day): 6) | growth inhibition by drug plus 177Lu-lilotomab satetraxetan (RIVA [4]; 10 nM, time (day): 3) | growth inhibition by drug plus 177Lu-lilotomab satetraxetan (RIVA [4]; 10 nM, time (day): 4) | growth inhibition by drug plus 177Lu-lilotomab satetraxetan (RIVA [4]; 10 nM, time (day): 5) | growth inhibition by drug plus 177Lu-lilotomab satetraxetan (RIVA [4]; 10 nM, time (day): 6) | growth inhibition by drug plus 177Lu-lilotomab satetraxetan (RIVA [4]; 100 nM, time (day): 3) | growth inhibition by drug plus 177Lu-lilotomab satetraxetan (RIVA [4]; 100 nM, time (day): 4) | growth inhibition by drug plus 177Lu-lilotomab satetraxetan (RIVA [4]; 100 nM, time (day): 5) | growth inhibition by drug plus 177Lu-lilotomab satetraxetan (RIVA [4]; 100 nM, time (day): 6)
Cc1cnc(Nc2ccc(OCCN3CCCC3)cc2)nc1Nc1cccc(S(=O)(=O)NC(C)(C)C)c1 | -0.0562 | -0.0523 | -0.0582 | -0.0993 | 0.149 | 0.111 | -0.00563 | 0.00366 | -0.231 | -0.238 | -0.322 | -0.459 | -0.338 | -0.438 | -0.41 | -0.775 | -0.0587 | -0.0475 | -0.0161 | 0.0198 | 0.127 | 0.122 | 0.0513 | 0.0765 | 0.273 | 0.437 | 0.468 | 0.492 | 0.205 | 0.275 | 0.289 | 0.307
Cc1nnc(C(C)C)n1C1C[C@H]2CC[C@@H](C1)N2CC[C@H](NC(=O)C1CCC(F)(F)CC1)c1ccccc1 (stereo in doubt) [Maraviroc] | 0.125 | 0.118 | 0.0854 | -0.0157 | 0.0827 | 0.0764 | -0.0104 | -0.122 | 0.071 | 0.0921 | 0.049 | -0.0807 | 0.1 | 0.0864 | 0.0269 | -0.0532 | 0.128 | 0.146 | 0.143 | 0.239 | 0.0251 | 0.112 | 0.105 | 0.201 | 0.542 | 0.609 | 0.618 | 0.645 | 0.545 | 0.593 | 0.587 | 0.584
CNC(=O)c1ccc(C)c(-n2c(C)cc(OCc3ccc(F)cc3F)c(Br)c2=O)c1 | -0.0234 | -0.0123 | -0.0323 | 0.108 | 0.24 | 0.241 | 0.147 | 0.195 | -0.177 | -0.212 | -0.219 | -0.282 | -0.0302 | -0.0737 | -0.127 | -0.224 | -0.0515 | -0.0206 | -0.0169 | 0.111 | 0.253 | 0.259 | 0.213 | 0.294 | 0.41 | 0.508 | 0.521 | 0.522 | 0.384 | 0.458 | 0.462 | 0.428
COc1ccc(C2CC(c3ccccc3)=NN2c2ccc(S(N)(=O)=O)cc2)cc1 (centres undefined) | 0.0454 | 0.0281 | -0.0412 | -0.122 | -0.0544 | 0.00397 | -0.0999 | -0.129 | -0.0673 | -0.122 | -0.182 | -0.683 | -0.196 | -0.182 | -0.21 | -0.396 | 0.0153 | 0.0306 | 0.0246 | 0.0751 | -0.0784 | 0.0449 | -0.00789 | 0.0654 | 0.344 | 0.49 | 0.534 | 0.554 | 0.412 | 0.495 | 0.491 | 0.476
CCc1c2c(nc3ccc(OC(=O)N4CCC(N5CCCCC5)CC4)cc13)-c1cc3c(c(=O)n1C2)COC(=O)[C@]3(O)CC [Irinotecan HCl Trihydrate (Campto)] | -0.0148 | -0.0323 | -0.109 | -0.0905 | 0.841 | 0.921 | 0.96 | 0.976 | -0.0524 | -0.159 | -0.223 | -0.511 | -0.259 | -0.163 | -0.0382 | 0.00676 | 0.0165 | 0.04 | 0.0458 | 0.118 | 0.839 | 0.928 | 0.965 | 0.98 | 0.219 | 0.422 | 0.475 | 0.51 | 0.485 | 0.649 | 0.699 | 0.741
CCCC(=O)[O-].[Na+] [Sodium butyrate] | -0.0432 | -0.057 | -0.0778 | -0.0762 | -0.0747 | -0.0522 | -0.0783 | -0.149 | -0.23 | -0.252 | -0.304 | -0.546 | -0.245 | -0.343 | -0.3 | -0.374 | -0.0586 | -0.0574 | -0.0479 | -0.015 | -0.0238 | 0.0387 | 0.0442 | 0.139 | 0.36 | 0.484 | 0.502 | 0.51 | 0.431 | 0.486 | 0.506 | 0.493
CN(N=O)C(=O)N[C@@H](C=O)[C@@H](O)[C@H](O)[C@H](O)CO [Streptozotocin (Zanosar)] | -0.0672 | -0.049 | -0.0365 | 0.111 | -0.124 | -0.0755 | -0.109 | -0.156 | -0.263 | -0.268 | -0.296 | -0.472 | -0.291 | -0.295 | -0.308 | -0.376 | -0.0646 | -0.0512 | -0.0238 | 0.118 | -0.0995 | -0.0176 | -0.0119 | 0.0347 | 0.377 | 0.504 | 0.521 | 0.516 | 0.38 | 0.458 | 0.481 | 0.445

Reference: the supplement of paper PMC6897291
